The structures appear in SMILES notation. Activity calls are given as the source filed them. The calls were made as follows: active = hit-call score of the fitted dose curve at least 0.9, where 1 is the maximum; inactive = score below 0.9.

The nature of the assay: ATG_Sox_CIS: Attagene CIS-FACTORIAL HepG2 Assay for human SRY-box transcription factor (SOX) (AID 2282960). As to conditions: HepG2 Attagene cis-factorial SOX reporter, mRNA; actives raise or lower the signal. The protocol: ATG_CIS is a cell-based, multiplexed-readout assay that uses HepG2, a human liver cell line, with measurements taken at 24 hours after chemical dosing in a 24-well plate.ATG_Sox_CIS is one of 52 assay component(s) measured or calculated from the ATG_CIS assay. It is designed to make measurements of mRNA induction, a form of inducible reporter, as detected with fluorescence intensity signals by Reverse transcription polymerase chain reaction (RT-PCR) and Capillary electrophoresis technology.Data from the assay component ATG_Sox_CIS was analyzed into 1 assay endpoint. This assay endpoint, ATG_Sox_CIS, was analyzed with bidirectional fitting relative to DMSO as the negative control and baseline of activity. Using a type of inducible reporter, measures of mRNA for gain or loss-of-signal activity can be used to understand the reporter gene at the transcription factor-level as they relate to the gene SOX1. Furthermore, this assay endpoint can be referred to as a primary readout, because this assay has produced multiple assay endpoints where this one serves a reporter gene function. To generalize the intended target to other relatable targets, this assay endpoint is annotated to the dna binding intended target family, where the subfamily is HMG box protein.
Human liver HepG2 cells are transiently transfected with multiple reporter transcription units (MRTUs) in 6-well plates using FuGene 6 reagent (Roche; 3 ml FuGene/1 mg DNA). The MRTU constructs are regulated by a cis-regulating element (promoter). […] A major difference between the CIS and TRANS system is that in CIS activities of endogenous TFs are measured, whereas the TRANS assay evaluates changes in activities of exogenous, chimeric NR-Gal4 proteins. […] At the end of 24 hour incubation, total RNA was isolated using TriZol reagent (Invitrogen). The isolated RNA is then reverse-transcribed using oligo(dT) primer and Mo-MLV reverse transcriptase (Invitrogen) with DNAse I (Ambion) treatment for 30 min. The one-tenth of the produced cDNA was amplified by PCR using Taq DNA polymerase (Invitrogen) and two reporter sequence-specific primers. The PCR products were fluorescently labeled by primer extension with 6-arboxyfluorescein (6-FAM) 5'-labeled reporter sequence-specific primer (2 min at 95 C, 20 s at 68 C and 10 min at 72 C) and these products were digested with 5U of HpaI (New England Biolabs) for 2h at 37 C. The fragments were purified using Qiaquick PCR columns (Qiagen), analyzed on an ABI 3130xL genetic analyzer (Applied Biosystems) with peak positions identified by using a set of X-rhodamine (ROX)-labeled MapMarker1000 molecular weight standards (BioVentures). The raw capillary electrophoresis data was processed using Attagraph software (Attagene).
As for `N#Cc1cc([N+](=O)[O-])ccc1N`, the molecule was called inactive.
Broadly, the AC50 is the concentration giving half of the maximal activity seen. `CC(C)(C)c1ccc(O)cc1`: the AC50 was 175 µM (active).
Take `CCCCOCC1CO1` (stereo not given): the molecule was called inactive.
On the same count and under the same terms, under `Cc1ccc(O)cc1C` stands “inactive”; under `O=C(O)CF`, “inactive”.
Same read-out and setting: under `Nc1ccc(Sc2ccc(N)cc2)cc1` stands “inactive”; under `CCCCC(CC)COC(=O)c1c(Br)c(Br)c(Br)c(Br)c1C(=O)OCC(CC)CCCC` (stereo not given), “inactive”.
For the molecule `Nc1ccc([N+](=O)[O-])cc1Cl`, the molecule was called inactive.
`CCCCc1ccccc1`: the call was inactive.
Same read-out and setting: under `OCC(F)(F)OC(F)(F)C(F)(F)OC(F)(F)CO` stands “inactive”; under `COP(=O)(O)OC`, “inactive”.
As for `O=P1(N(CCCl)CCCl)NCCCO1` (stereo not given), the outcome was inactive.
Still for that read-out and setting: under `Cc1ccc(C(=O)Cl)cc1` stands “inactive”.
Turning to `O=S(=O)(c1ccc(O)cc1)c1ccc(O)cc1`, the call was inactive.
The same measure, in the same setting: with `CCCCCCCc1ccc(O)cc1` the entry was “inactive”.
Take `ClC(Cl)c1ccccc1`: the molecule was classed as inactive.
Consider `CSC(C)(C)C=NO`, for which the call was inactive.
Still for that read-out and setting: under `CCNc1nc(Cl)nc(NC(C)(C)C)n1` stands “inactive”; under `CCC(C)(C)c1ccc(O)cc1`, “inactive”; under `COP(=O)(CCC(=O)NCO)OC`, “inactive”.
In the case of `Nc1ccc2ccccc2c1`, the molecule was called inactive.
Same read-out and setting: under `Cc1ccc([N+](=O)[O-])cc1C` stands “inactive”.
Regarding `CCOP(=S)(NC(C)C)Oc1ccccc1C(=O)OC(C)C` (stereo not given), the call was inactive.
Same read-out and setting: under `CC(Cl)CN(C)C` (stereo not given) stands “inactive”; under `OCC(F)(F)OC(F)(F)C(F)(F)OC(F)(F)C(F)(F)OC(F)(F)F`, “inactive”.
On the same count and under the same terms, under `CCOS(=O)(=O)OCC` stands “inactive”; under `CC(=O)CCc1ccc2c(c1)OCO2`, “inactive”; under `CCCCOCCOP(=O)(OCCOCCCC)OCCOCCCC`, “inactive”.
On the same count and under the same terms, with `ClC(Cl)(Cl)c1ccccc1` the entry was “inactive”; with `O=S(=O)(F)C(F)(F)C(F)(F)C(F)(F)C(F)(F)C(F)(F)C(F)(F)C(F)(F)C(F)(F)F`, “inactive”.
As to `Oc1ccc(I)cc1`, the molecule was classed as inactive.
For the molecule `c1nc[nH]n1`, the outcome was inactive.
Still for that read-out and setting: under `CCCCN(CC)C(=O)SCCC` stands “inactive”; under `CN(C)C(=O)Cl`, “inactive”.
In the case of `CC(Cl)(Cl)C(=O)O`, the result was inactive.
Still for that read-out and setting: with `ClC1=C(Cl)C2(Cl)C3C(Cl)C(Cl)CC3C1(Cl)C2(Cl)Cl` (stereo not given) the entry was “inactive”.
Turning to `CC1(C)CN=C(NN=C(/C=C/c2ccc(C(F)(F)F)cc2)/C=C/c2ccc(C(F)(F)F)cc2)NC1`, the AC50 is 15.4 µM (active).
For the molecule `Cc1ccc2c(c1N)C(=O)c1ccccc1C2=O`, the molecule was called inactive.
Still for that read-out and setting: with `CCOP(=S)(OCC)SCSc1ccc(Cl)cc1` the entry was “inactive”.
The same measure, in the same setting: under `CC(O)C#N` (stereo not given) stands “inactive”.

The values above are taken from PubChem BioAssay (EPA / NIEHS).
